Assay results from PubChem BioAssay.
Calls of active or inactive are those of the source. Unless noted, no rule for the calls is given here.

Legend:
[1] = A549 cell viability effects, profiling panel, calcein-AM fluorescence, 48 h, basal (AID 1162); settings: higher = more signal; also: test concentration not given here
[2] = adipocyte viability effects, profiling panel, cell-based, 3T3-L1 adipocytes, calcein-AM fluorescence, 48 h, basal (AID 1163); settings: 3T3-L1 adipocytes viability, higher = more signal; also: test concentration not given here
[3] = HepG2 cell viability effects, profiling panel, calcein-AM fluorescence, 48 h, basal (AID 1164); settings: higher = more signal; also: test concentration not given here
[4] = MM1S cell viability effects, profiling panel, calcein-AM fluorescence, 48 h, basal (AID 1165); settings: higher = more signal;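 also: viability of MM1S multiple myeloma cells under basal unstimulated conditions; test concentration not given here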
[5] = basal RPMI8226 viability, no added stimulus, profiling panel, cell-based, calcein-AM fluorescence, 48 h, PK04 Diversity Set (AID 1166); settings: RPMI8226 myeloma viability, higher = more signal;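 also: cells grown under basal conditions without added stimulus; test concentration not given here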
[6] = basal HepG2 mitochondrial membrane potential changes, profiling panel, cell-based, JC-1 fluorescence, 24 h, 100 nL compound (AID 1167); settings: higher = more signal; also: test concentration not given here
[7] = basal 3T3-L1 adipocyte mitochondrial potential changes, profiling panel, cell-based, JC-1 fluorescence, 3T3-L1 adipocytes, 24 h, 100 nL compound (AID 1168); settings: JC-1 mitochondrial fluorescence, higher = more signal, called active from +8 up or from −8 down; also: test concentration not given here
[8] = basal RPMI8226 mitochondrial membrane potential changes, profiling panel, cell-based, JC-1 fluorescence, 24 h, 100 nL compound (AID 1169); settings: RPMI8226 myeloma, JC-1 mitochondrial potential fluorescence, higher = more signal; also: test concentration not given here
[9] = basal MM1S mitochondrial membrane potential changes, profiling panel, cell-based, JC-1 fluorescence, 24 h, 100 nL compound (AID 1170); settings: higher = more signal; also: test concentration not given here
[10] = A549 lung cancer cell viability effects, profiling panel, resazurin fluorescence, 24 h, PK04 Diversity Set (AID 1171); settings: higher = more signal, called active from +8 up or from −8 down; also: test concentration not given here
[11] = HepG2 liver cancer cell viability effects, profiling panel, resazurin fluorescence, 24 h, PK04 Diversity Set (AID 1172); settings: higher = more signal; also: test concentration not given here
[12] = basal S. cerevisiae growth modulation, no modifier, primary screen, OD600, strain BY4716, 24 h, basal condition (AID 1173); settings: OD600, 24 h, higher = more signal, called active from +8 up or from −8 down
[13] = MM1S myeloma cell viability, profiling panel, resazurin fluorescence, basal, 24 h, PK04 Diversity Set (AID 1174); settings: higher = more signal, called active from +8 up or from −8 down;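 also: MM1S multiple myeloma cell line; test concentration not given here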
[14] = target: Dihydroorotate dehydrogenase (quinone), mitochondrial (Plasmodium falciparum (isolate 3D7)) (UniProt Q08210); test: PfDHODH enzyme inhibitors, primary screen, biochemical, C-terminal His tag, absorbance 600 nm (AID 1175); settings: DCIP absorbance 600 nm, higher = more signal, called active from +8 up or from −8 down;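 also: recombinant parasite enzyme with a five histidine tag at its C terminus; test concentration not given here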
[15] = P. aeruginosa biofilm formation inhibitors, primary screen, strain PAO1, LB-PBS medium, absorbance 600 nm (AID 1176); also: test concentration not given here; settings: P. aeruginosa PAO1 growth/biofilm, A600, 12 h; higher = more signal
[16] = S. cerevisiae RM11-1a growth modifiers, primary screen, strain RM11-1a, OD600, basal, 24 h (AID 1177); settings: OD600, 24 h, higher = more signal, called active from +8 up or from −8 down;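 also: cultures grown under basal conditions with no added stressor; test concentration not given here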
[17] = E. coli acrAB mutant growth effects, primary screen, E. coli filamentation inducers, strain DRC39, OD650, 24 h (AID 1178); settings: higher = more signal, called active from +8 up or from −8 down;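 also: growth measured as culture turbidity by optical density at 650 nm; test concentration not given here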
[18] = E. coli acrAB mutant growth effects, primary screen, E. coli filamentation inducers, strain DRC39, OD650, 48 h (AID 1179);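 also: screen aims at cell division blockers that make cells filament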; settings: E. coli DRC39 delta-acrAB growth, higher = more signal, called active from +8 up or from −8 down
[19] = RPMI8226 myeloma cell viability, profiling panel, resazurin fluorescence, basal, 24 h, PK04 Diversity Set (AID 1180); settings: higher = more signal;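 also: RPMI8826 multiple myeloma cell line at 5000 cells per well; test concentration not given here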
[20] = target: E3 ubiquitin-protein ligase XIAP (Homo sapiens) (UniProt P98170); test: XIAP binders, primary screen, biophysical, small-molecule microarray, fluorescence 635 nm (AID 1181); settings: small-molecule microarray binding, higher = more signal;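 also: score merges 667 nm emission and signal to noise over triplicate slides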
E3 ubiquitin-protein ligase XIAP (Homo sapiens), sequence (P98170 whole entry, looked up): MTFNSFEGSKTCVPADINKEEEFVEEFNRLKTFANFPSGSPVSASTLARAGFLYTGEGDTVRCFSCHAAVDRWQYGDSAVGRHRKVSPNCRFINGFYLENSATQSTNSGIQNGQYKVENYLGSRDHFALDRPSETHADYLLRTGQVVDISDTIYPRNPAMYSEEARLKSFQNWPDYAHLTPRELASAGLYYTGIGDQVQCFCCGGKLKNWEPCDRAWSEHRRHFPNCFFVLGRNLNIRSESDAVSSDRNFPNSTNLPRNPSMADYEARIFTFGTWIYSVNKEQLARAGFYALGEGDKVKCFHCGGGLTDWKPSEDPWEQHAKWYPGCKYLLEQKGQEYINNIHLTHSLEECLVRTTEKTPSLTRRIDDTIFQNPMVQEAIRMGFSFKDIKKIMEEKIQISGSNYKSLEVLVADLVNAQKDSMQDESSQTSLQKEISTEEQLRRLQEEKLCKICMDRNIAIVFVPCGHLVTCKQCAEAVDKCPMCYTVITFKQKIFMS

Dihydroorotate dehydrogenase (quinone), mitochondrial (Plasmodium falciparum (isolate 3D7)), sequence (Q08210 whole entry, looked up): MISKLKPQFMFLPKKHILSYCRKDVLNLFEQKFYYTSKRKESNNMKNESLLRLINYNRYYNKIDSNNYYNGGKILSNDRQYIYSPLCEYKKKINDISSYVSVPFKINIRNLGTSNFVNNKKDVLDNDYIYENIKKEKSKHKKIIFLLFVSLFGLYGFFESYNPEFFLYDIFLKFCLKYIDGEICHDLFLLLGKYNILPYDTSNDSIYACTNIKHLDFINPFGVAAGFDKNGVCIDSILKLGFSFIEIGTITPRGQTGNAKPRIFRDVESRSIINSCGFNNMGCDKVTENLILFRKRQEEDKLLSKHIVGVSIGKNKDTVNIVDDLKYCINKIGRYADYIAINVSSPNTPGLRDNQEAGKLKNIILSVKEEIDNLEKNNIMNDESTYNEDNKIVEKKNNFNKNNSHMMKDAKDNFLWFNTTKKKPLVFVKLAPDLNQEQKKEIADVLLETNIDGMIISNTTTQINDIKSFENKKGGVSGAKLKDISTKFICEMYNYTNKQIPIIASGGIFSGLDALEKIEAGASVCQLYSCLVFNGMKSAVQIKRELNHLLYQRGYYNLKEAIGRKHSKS

SMILES | z-score [1] | z-score [2] | z-score [3] | z-score [4] | z-score [5] | z-score [6] | z-score [7] | z-score [8] | z-score [9] | z-score [10] | z-score [11] | z-score [12] | z-score [13] | composite z-score [14] | z-score [15] | z-score [16] | z-score [17] | z-score [18] | z-score [19] | composite z-score [20]
[N-]=[N+]=NCc1ccccc1[C@H]1OC(c2ccc(OCCCO)cc2)=N[C@@]1(Cc1ccccc1N=[N+]=[N-])C(=O)NCc1ccccc1 | -0.741 | 0.236 | -0.946 | -2.4 | -3.8 | 0.37 | -0.296 (inactive) | -1.02 | -1.38 | 0.0642 (inactive) | -0.494 | 0.745 (inactive) | -2.31 (inactive) | 0.545 (inactive) | 2.26 (inactive) | 1.95 (inactive) | 0.134 (inactive) | -0.321 (inactive) | -1.52 | -0.117
O=C/C=C/c1ccccc1Cl | 1.23 | 0.556 | 1.03 | -0.882 | 0.895 | 1.74 | 0.603 (inactive) | 0.562 | 1.09 | 0.807 (inactive) | 0.965 | -7.23 (inactive) | 0.413 (inactive) | -0.516 (inactive) | -0.227 (inactive) | -1.17 (inactive) | 0.834 (inactive) | 0.496 (inactive) | 2.16 | -0.0393
Cc1cc(C)c(C(O)C2C=CC3C(=O)N(C)C(=O)C3N2N2CCCCC2)c(C)c1 (stereo not given) | -0.905 | -0.878 | -0.863 | -0.225 | -1.11 | -1.74 | -0.721 (inactive) | 0.935 | 0.173 | 0.406 (inactive) | 0.0632 | 0.361 (inactive) | -1.09 (inactive) | -0.416 (inactive) | 0.875 (inactive) | -0.136 (inactive) | -0.894 (inactive) | -0.435 (inactive) | -1.02 | 0.305
C=CC[C@]1(C(=O)N2CCCCC2)N=C(c2ccc(OCCCO)cc2)O[C@H]1c1ccccc1N=[N+]=[N-] | -0.871 | 1.65 | -0.715 | -1.56 | -2.55 | 0.654 | 0.866 (inactive) | -1.17 | -0.511 | -1.19 (inactive) | -0.0748 | -0.807 (inactive) | -1.91 (inactive) | 2.06 (inactive) | 0.274 (inactive) | 1.55 (inactive) | 0.16 (inactive) | -0.58 (inactive) | -1.15 | 1.74
C=CC[C@@]1(C(=O)NCC(O)CO)N=C(c2ccc(OCCCO)cc2)O[C@@H]1c1ccccc1CN=[N+]=[N-] (stereo not given in full) | 2.22 | 0.0076 | 0.816 | 0.92 | 0.0295 | 1.41 | 1.62 (inactive) | -0.153 | -0.873 | 0.047 (inactive) | -0.192 | -1.14 (inactive) | -0.754 (inactive) | 0.592 (inactive) | 0.385 (inactive) | -0.0334 (inactive) | 0.613 (inactive) | 1.52 (inactive) | 0.516 | 0.254
O=C1OCCC/C=C\[C@H]2OC34C=CCN(CCN5CCOCC5)C(=O)[C@H]3N(CCCCCO)C(=O)[C@@H]4C12 (stereo not given in full) | 0.739 | 0.216 | -0.123 | 1.1 | -0.0521 | -1.04 | 0.348 (inactive) | 0.329 | -0.102 | -0.254 (inactive) | -0.567 | -0.0575 (inactive) | -0.193 (inactive) | 0.286 (inactive) | -0.0432 (inactive) | -0.634 (inactive) | 0.157 (inactive) | 0.0435 (inactive) | 0.0501 | -0.124
CC(C)[C@H]1NC(=O)[C@@]23C(=O)N[C@@H](Cc4ccccc4)C2[C@H](C)[C@@]2(C)O[C@H]2C3/C=C/C/C=C\CNC(=O)[C@H](C)NC1=O (stereo not given in full) | 0.011 | 0.657 | -0.614 | 0.434 | -0.938 | -0.458 | -0.0933 (inactive) | 0.279 | 0.498 | 0.0653 (inactive) | -0.546 | 0.976 (inactive) | 0.323 (inactive) | -0.0591 (inactive) | 1.13 (inactive) | 1.01 (inactive) | -0.198 (inactive) | -0.301 (inactive) | 0.142 | -0.129
COCCCNC(=O)[C@@H]1c2ccccc2C(=O)N(CC23CC4CC(CC(C4)C2)C3)[C@H]1c1ccc(CO)cc1 | 0.0071 | 1.3 | 0.0729 | -0.193 | -0.996 | 1.12 | -0.227 (inactive) | 0.0172 | 0.0814 | 0.729 (inactive) | 0.172 | -0.323 (inactive) | -0.104 (inactive) | 0.297 (inactive) | 0.87 (inactive) | 0.208 (inactive) | 0.0488 (inactive) | -0.543 (inactive) | 0.0917 | 0.03
C[C@H]1C2[C@H](Cc3ccccc3)NC(=O)[C@]23C(=O)N[C@H](Cc2ccccc2)C(=O)N[C@@H](Cc2ccccc2)C(=O)NC/C=C\C/C=C/C3[C@@H]2O[C@]12C (stereo not given in full) | 0.373 | 0.353 | 0.0599 | -0.442 | -1.35 | 1.24 | 0.4 (inactive) | -0.52 | 0.29 | 0.276 (inactive) | -0.204 | -1.79 (inactive) | 1.03 (inactive) | -0.427 (inactive) | -0.234 (inactive) | -0.617 (inactive) | 1.73 (inactive) | 0.9 (inactive) | 0.724 | 0.306
